Among the data in PubChem BioAssay AID504770 (ICCB-Longwood Screening Facility, Harvard Medical School, 2011) are z-score values, retold here.

Structures are written as SMILES. Screen size: about 130,000 compounds; about 350 (0.27%) were called active. This is one part of a sample in which actives are shown more often than they occur. Unmarked numbers belong to inactive results. Rule as the data show it: active = z-score below about -2 (passing the limit was not always enough); inactive = the rest.

The experiment is described as follows: PubChem AID 504770. Particulars: E. coli YBA685 rctB-dependent plasmid, OD600 growth, 3 h; hits give low values.
Consider `N#CC1(C#N)C(c2ccc(Cl)c(Cl)c2)C1(C#N)C#N`, for which the z-score was -6.85 (active).
Consider `CC(=O)Oc1cccc2c1C(=O)C=CC2=O`, for which the z-score is -6.5 (active).
Consider `CCc1cccc(NS(=O)(=O)c2cc(Br)cc3c2N(C(=O)C2CC2)CC3)c1`, for which the z-score was -2.9 (active).
For `Cc1nn(-c2ccccc2)c(OC(=O)c2ccc(Br)o2)c1Sc1ccccc1`, the z-score was 0.
As to `CC1CCCCC1NC(=O)COC(=O)c1nc(Cl)ccc1Cl` (stereo unspecified), the z-score was -0.55.
`CN1CCCc2cc(-c3ccnc4ccccc34)ccc21`: the z-score is 0.35.
As for `COc1ccc(NC(=O)c2cc(F)cc3c2OCOC3)cc1`, the z-score was 1.45.
Consider `Cc1cc(C(=O)Oc2ccc(C(=O)c3ccc(F)cc3)cc2)on1`, for which the z-score was -0.2.
Take `CC(=O)Nc1ccc(N2C(=O)C=CC2=O)cc1`: the z-score was -2.5 (active).
For the compound `CC(N)C(=O)Nc1ccc2c(c1)Cc1ccccc1-2` (stereo unspecified), the z-score is -1.1.
Regarding `CCCc1cc(=O)oc2c1c(C)nn2C`, the z-score was 0.15.
Next, `Cc1ccccc1C(=O)N(CC#N)CC#N`: -0.6; `Clc1ccc2c(Sc3nncn3-c3ccccc3)ccnc2c1`: 0.2.
Take `Cc1ccccc1Oc1ccc(S(=O)(=O)N2CC(C)OC(C)C2)cc1` (stereo unspecified): the z-score is 0.7.
On to `O=C1C=CC(=O)N1c1ccc(Br)cc1`, for which the z-score is 0.05.
`Cc1nn(CCCC(=O)NCCC2=CCCCC2)c(=O)c2nccn12`: the z-score is 0.9.
The figure for `COC(=O)C(C)N(C#N)c1nc(N(C)C)nc(N(C)C)n1` (stereo unspecified) is -0.3.
For the compound `O=C(CSc1ccccn1)Nc1cc(C(F)(F)F)cc(C(F)(F)F)c1`, the z-score was -0.4.
As for `CC1(C)CC(=O)c2c(SCCO)sc(C#N)c2C1`, the z-score is -0.35.
Regarding `Cn1[nH]c2nc3[nH]n(C)c(=O)c3c(-c3ccccc3)c2c1=O`, the z-score was 0.65.
Next, `O=C1NC(=Nc2ccc(O)cc2)S/C1=C\c1ccc(C(=O)O)cc1`: -0.6.
